Inconclusive results are not listed. Activity calls are given as the source filed them. Unless noted, the call rests on the fitted dose curve; in most records, active means well fitted curve in the direction sought with a large enough effect; inconclusive means small, poorly fitted or top-dose-only effect, or another doubt; inactive means no such curve, though single readings can be large; an effect the other way counts as inactive or inconclusive.
Tests used:
[1] = AP1 Signaling Pathway (AID 357; active means well fitted curve in either direction with a large enough effect, not every such curve was filed as active;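 further: ME-180 reporter cells stimulated with EGF at its EC50 level; on the % scale 0 is the no-effect control and ±100 the full control effect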); details: ME-180 AP-1-bla reporter, EGF-induced, beta-lactamase ratio, 5 h; at 7.69 µM (top of the series) unless noted
Summary of the method: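 AP-1-bla ME-180 cells, Opti-MEM + 0.5% dialyzed FBS, plated overnight 37 °C. Cpd titration + EC50 EGF, 5 h 37 °C. CCF4 2.5 h RT; ex 405, em 460/530 ratio → %activity, AC50.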

[2] = NFAT Signaling Pathway (AID 444; active means well fitted curve in either direction with a large enough effect, not every such curve was filed as active;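 further: carbachol stimulus at about its EC50 of 1 µM final; on the % scale 0 is the no-effect control and ±100 the full control effect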); details: Jurkat NFAT-bla M1, carbachol, beta-lactamase ratio, 5 h; at 7.69 µM (top of the series) unless noted
Summary of the method: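 Jurkat cells with NFAT-driven β-lactamase reporter and co-expressed M1 receptor, stimulated with carbachol (final 1 uM, ~EC50), compound titration, 5 h at 37 °C. CCF4 loaded 1 h at RT; 460/530 nm ratio gave %activity and AC50.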

[3] = Stat Signaling Pathway (AID 446; active means well fitted curve in either direction with a large enough effect, not every such curve was filed as active;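 further: ME-180 cervical cancer cells given 40 pM IL-6 alongside compound; SIE-controlled beta-lactamase reporter measured as 460/530 nm FRET emission ratio; on the % scale 0 is the no-effect control and ±100 the full control effect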); details: ME-180 (cervical carcinoma) SIE beta-lactamase reporter, IL-6 stimulated, 5 h; at 7.69 µM (top of the series) unless noted
Summary of the method: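 Compound effects on IL-6-induced STAT reporter activity were measured in ME-180 cells. After overnight culture, cells were co-treated with 40 pM IL-6 for 5 hrs before beta-lactamase substrate loading at room temperature.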

[4] = molecular target: Glucocorticoid receptor (Homo sapiens) (UniProt P04150); experiment: GR-EFC Redistribution (AID 451; calls by dose curve; further: potency means the concentration at half of the fitted maximal effect); details: CHO-K1 GR-EFC translocation, beta-gal luminescence, 2 h
Chain of Glucocorticoid receptor (Homo sapiens) (P04150 whole entry, looked up, the tested form may be a part): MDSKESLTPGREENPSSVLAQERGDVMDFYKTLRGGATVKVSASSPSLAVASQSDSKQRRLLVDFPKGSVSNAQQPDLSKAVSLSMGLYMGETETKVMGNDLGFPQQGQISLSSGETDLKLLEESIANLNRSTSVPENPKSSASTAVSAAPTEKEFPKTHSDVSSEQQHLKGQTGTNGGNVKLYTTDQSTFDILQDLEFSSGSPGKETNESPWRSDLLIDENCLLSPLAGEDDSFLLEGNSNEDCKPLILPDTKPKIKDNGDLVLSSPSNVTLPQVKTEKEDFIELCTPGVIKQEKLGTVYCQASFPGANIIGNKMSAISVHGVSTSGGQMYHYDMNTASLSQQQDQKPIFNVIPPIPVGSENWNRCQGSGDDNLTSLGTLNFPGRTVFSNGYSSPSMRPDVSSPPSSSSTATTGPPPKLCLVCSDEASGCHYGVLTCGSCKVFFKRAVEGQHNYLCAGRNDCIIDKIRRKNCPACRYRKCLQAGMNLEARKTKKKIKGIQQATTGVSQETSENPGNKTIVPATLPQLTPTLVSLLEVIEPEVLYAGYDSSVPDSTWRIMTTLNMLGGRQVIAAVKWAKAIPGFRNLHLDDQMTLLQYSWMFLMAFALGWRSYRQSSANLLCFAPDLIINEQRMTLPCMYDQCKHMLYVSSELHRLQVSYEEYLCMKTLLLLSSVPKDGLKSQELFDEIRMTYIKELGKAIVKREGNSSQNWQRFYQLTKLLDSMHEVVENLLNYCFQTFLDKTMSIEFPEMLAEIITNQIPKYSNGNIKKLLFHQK
Summary of the method: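 CHO-K1 cells expressing nuclear EA and GR-ED fragments of b-gal; compounds titrated up to 46 uM final, 2 h at 37 C. GR nuclear translocation read as complemented b-gal luminescence after 1 h RT detection.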

[5] = molecular target: Mitogen-activated protein kinase 10 (Mus musculus) (UniProt Q61831); experiment: JNK3 AlphaScreen Assay (AID 530; active means well fitted curve in either direction with a large enough effect, not every such curve was filed as active;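 further: kinase came from lysate of stimulated human HepG2 cells; signal reports phosphorylation of biotinylated GST-cJun 1-79 at Ser73 with 10 µM ATP; on the % scale 0 is the no-effect control and ±100 the full control effect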)
Summary of the method: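 HepG2 lysate (IL-1b/TNFa pre-activated) + biotin-GST-cJun 1-79 + anti-pSer73 cJun; cpd titration, 15 min RT; ATP 10 uM start; Tris pH 7.6, MgCl2, DTT, vanadate; beads in EDTA buffer; AlphaScreen.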

[6] = molecular target: 3',5'-cyclic-AMP phosphodiesterase 4B (Homo sapiens) (UniProt Q07343); experiment: qHTS Assay for Inhibitors of PDE-IV (AID 607; active means well fitted activation curve with a large enough effect in the main read-out, with a control signal flat, not every such curve was filed as active; further: % of control where 0% means no effect)
Chain of 3',5'-cyclic-AMP phosphodiesterase 4B (Homo sapiens) (Q07343 whole entry, looked up): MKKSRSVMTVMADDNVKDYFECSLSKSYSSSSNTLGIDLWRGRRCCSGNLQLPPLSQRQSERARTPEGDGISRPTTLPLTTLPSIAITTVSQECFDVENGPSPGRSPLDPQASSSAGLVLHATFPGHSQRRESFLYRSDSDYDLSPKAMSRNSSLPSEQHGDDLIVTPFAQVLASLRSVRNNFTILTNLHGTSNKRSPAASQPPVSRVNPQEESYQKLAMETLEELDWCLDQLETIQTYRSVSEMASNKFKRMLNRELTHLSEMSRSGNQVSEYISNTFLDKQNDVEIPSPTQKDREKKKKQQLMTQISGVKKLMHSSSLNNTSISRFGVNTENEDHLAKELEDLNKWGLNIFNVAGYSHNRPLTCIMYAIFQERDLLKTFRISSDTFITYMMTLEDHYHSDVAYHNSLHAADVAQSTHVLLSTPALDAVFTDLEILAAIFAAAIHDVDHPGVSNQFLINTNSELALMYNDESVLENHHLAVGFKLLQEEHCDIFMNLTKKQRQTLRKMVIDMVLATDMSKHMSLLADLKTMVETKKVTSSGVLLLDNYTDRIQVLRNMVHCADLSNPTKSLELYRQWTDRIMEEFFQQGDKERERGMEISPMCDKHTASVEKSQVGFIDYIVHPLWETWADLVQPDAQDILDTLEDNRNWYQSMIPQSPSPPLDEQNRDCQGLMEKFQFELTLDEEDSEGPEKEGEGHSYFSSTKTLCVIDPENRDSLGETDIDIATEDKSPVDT
Summary of the method: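 ACTOne HEK293 cells carry a modified cAMP-gated CNG channel and express endogenous PDE4; plated 1000 cells/well, compounds up to 22.9 uM final. Membrane-potential dye fluorescence (ex 535/em 590) was read; parental cells received 10 uM forskolin + 100 uM RO 20-1724.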

[7] = molecular target: Guanine nucleotide-binding protein G(i) subunit alpha-1 (Homo sapiens) (UniProt P63096); experiment: qHTS Assay for Inhibitors of RGS12 GoLoco Motif Activity (Green Fluorophore) (AID 879);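 further: 0% = labeled peptide with Gαi1 and full inhibition = labeled peptide alone without protein; negative values mean loss of peptide binding seen as reduced polarization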
Summary of the method: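 A drop in FITC polarization marked displacement of the FITC-tagged RGS12 GoLoco peptide (10 nM) from Gαi1 (50 nM). Compounds were incubated 10 min at room temperature in Tris pH 7.5 buffer containing 150 mM NaCl, 0.1 mM GDP and 0.05% NP40; unlabeled peptide titration served as control.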

[8] = qHTS Assay for Identification of Small Molecule Agonists for Thrombopoietin (TPO) Signaling Pathway (AID 917); further: on the % scale 0 is the no-effect control and ±100 the full control effect
Summary of the method: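 Cell-based luciferase reporter screen. Mouse Ba/F3 line stably expressing human TPO receptor; IL-3 removed overnight before plating. Co-treatment with compound and EC50 TPO (26 pM), 24 hrs at 37 C, then luminescence.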

[9] = molecular target: Muscarinic acetylcholine receptor M1 (Rattus norvegicus) (UniProt P08482); experiment: qHTS Assay for Antagonists of Acetylcholine Muscarinic M1 Receptor: Kinetic Measurement of Intracellular Calcium Response (AID 943);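 further: Fluo-4 calcium signal as peak divided by basal fluorescence over 4 min; nearly all actives have a fitted effect of over 75% in size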
Chain of Muscarinic acetylcholine receptor M1 (Rattus norvegicus) (P08482 whole entry, looked up): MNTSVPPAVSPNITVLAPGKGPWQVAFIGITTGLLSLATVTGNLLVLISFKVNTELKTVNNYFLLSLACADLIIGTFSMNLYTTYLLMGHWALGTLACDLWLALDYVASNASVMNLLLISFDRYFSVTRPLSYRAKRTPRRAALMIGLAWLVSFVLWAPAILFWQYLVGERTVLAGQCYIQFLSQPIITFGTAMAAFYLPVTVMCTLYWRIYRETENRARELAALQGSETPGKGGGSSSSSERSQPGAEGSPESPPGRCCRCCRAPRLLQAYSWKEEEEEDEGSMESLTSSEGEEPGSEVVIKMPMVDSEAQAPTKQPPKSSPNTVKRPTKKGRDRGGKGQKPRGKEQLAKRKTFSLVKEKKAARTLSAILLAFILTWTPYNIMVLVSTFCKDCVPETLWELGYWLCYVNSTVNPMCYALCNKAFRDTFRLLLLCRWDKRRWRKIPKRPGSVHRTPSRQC
Summary of the method: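 Quantitative HTS in CHO-M1 (rat receptor) cells: 10 min compound exposure ahead of 100 nM carbachol, Fluo-4 fluorescence followed 4 min, value expressed as peak-to-basal ratio.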

[10] = molecular target: Muscarinic acetylcholine receptor M1 (Rattus norvegicus) (UniProt P08482); experiment: qHTS Assay for Antagonists of Acetylcholine Muscarinic M1 Receptor: Measurement of IP-One Response (AID 944); further: nearly all actives have a fitted effect of over 75% in size
Summary of the method: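 Antagonism was measured as loss of carbachol-driven (EC80) IP1 accumulation in CHO cells carrying rat M1, using a homogeneous IP-One TR-FRET kit read at 620 and 665 nm.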

[11] = molecular target: Pyruvate kinase (Leishmania mexicana) (UniProt Q27686); experiment: qHTS Validation Assay for Inhibitors of Leishmania Mexicana Pyruvate Kinase (AID 945);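 further: 0% = DMSO only neutral control wells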
Chain of Pyruvate kinase (Leishmania mexicana) (Q27686 2-499 E452W): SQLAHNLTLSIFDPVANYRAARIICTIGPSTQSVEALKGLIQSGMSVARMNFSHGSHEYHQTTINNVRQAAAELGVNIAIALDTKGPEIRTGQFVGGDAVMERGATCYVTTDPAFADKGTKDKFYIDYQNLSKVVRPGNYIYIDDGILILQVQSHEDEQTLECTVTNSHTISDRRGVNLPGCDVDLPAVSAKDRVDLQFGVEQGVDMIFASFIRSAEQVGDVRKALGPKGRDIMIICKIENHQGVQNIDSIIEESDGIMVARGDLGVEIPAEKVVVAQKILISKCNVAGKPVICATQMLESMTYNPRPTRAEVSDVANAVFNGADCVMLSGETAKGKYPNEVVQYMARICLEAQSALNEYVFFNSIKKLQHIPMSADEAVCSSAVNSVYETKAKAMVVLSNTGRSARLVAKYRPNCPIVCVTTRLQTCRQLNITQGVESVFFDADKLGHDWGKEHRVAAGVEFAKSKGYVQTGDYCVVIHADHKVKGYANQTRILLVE
Summary of the method: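 Eight-point qHTS titrations in triplicate, data normalized to DMSO neutral control. Reaction: 0.2 nM LmPYK E451W mutant, 0.5 mM PEP, 0.1 mM ADP, 7 mM MgCl2, pH 7.2, one hour at room temperature; luminescent ATP detection.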

[12] = molecular target: Pyruvate kinase PKM (Homo sapiens) (UniProt P14618); experiment: qHTS Assay for Activators of Human Muscle Pyruvate Kinase (AID 954; active means well fitted curve in the direction sought with a large enough effect, not every such curve was filed as active;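 further: 0% = uninhibited enzyme and -100% = no enzyme or full thiadiazolimine inhibition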)
Chain of Pyruvate kinase PKM (Homo sapiens) (P14618 whole entry, looked up): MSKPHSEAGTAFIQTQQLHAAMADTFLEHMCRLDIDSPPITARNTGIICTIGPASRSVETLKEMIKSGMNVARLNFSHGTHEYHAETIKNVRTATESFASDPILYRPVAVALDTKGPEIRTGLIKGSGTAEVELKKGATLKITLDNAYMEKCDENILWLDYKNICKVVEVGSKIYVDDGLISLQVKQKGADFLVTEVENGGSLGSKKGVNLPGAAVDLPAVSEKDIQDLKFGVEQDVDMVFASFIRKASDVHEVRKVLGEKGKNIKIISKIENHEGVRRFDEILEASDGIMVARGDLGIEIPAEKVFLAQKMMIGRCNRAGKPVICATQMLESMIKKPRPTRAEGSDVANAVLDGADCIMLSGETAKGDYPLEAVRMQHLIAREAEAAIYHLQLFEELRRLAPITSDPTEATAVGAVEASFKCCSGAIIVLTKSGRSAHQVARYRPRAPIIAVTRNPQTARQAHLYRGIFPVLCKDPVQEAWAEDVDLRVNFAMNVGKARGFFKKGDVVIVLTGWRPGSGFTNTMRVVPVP
Summary of the method: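 A coupled luminescent readout tracked ATP made from ADP by purified PKM2. Final conditions included 0.1 nM enzyme, PEP and ADP at 0.5 and 0.1 mM, pH 7.2 imidazole buffer with BSA, and a one-hour room-temperature reaction.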

[13] = molecular target: Alpha-galactosidase A (Homo sapiens) (UniProt P06280); experiment: Counterscreen for Glucocerebrosidase Inhibitors: qHTS Assay for Human alpha-Galactosidase at pH 4.5 (AID 992); further: 0% is about no effect
Chain of Alpha-galactosidase A (Homo sapiens) (P06280 whole entry, looked up): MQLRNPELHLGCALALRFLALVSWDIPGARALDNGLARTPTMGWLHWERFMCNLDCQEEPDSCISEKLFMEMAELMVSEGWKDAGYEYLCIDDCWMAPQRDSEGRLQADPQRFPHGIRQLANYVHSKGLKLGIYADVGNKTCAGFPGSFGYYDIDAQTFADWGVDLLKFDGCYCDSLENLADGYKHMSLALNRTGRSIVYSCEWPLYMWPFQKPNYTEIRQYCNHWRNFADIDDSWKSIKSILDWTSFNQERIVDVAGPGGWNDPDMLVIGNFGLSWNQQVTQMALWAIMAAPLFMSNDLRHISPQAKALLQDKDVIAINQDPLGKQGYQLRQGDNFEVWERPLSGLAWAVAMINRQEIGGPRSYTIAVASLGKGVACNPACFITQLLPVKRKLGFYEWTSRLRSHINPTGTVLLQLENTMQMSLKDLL
Summary of the method: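 Citrate buffer pH 4.5, Tween-20 0.005%. Enzyme 2 nM, substrate 80 uM, 20 min RT. Stop pH 10. Fluorescence Ex 365/Em 440. AC50 by Hill fit.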

[14] = molecular target: alpha-glucosidase (Oryza sativa, rice) (UniProt Q653V4); experiment: Counterscreen for Glucocerebrosidase Inhibitors: qHTS Assay for Rice alpha-Glucosidase at pH 5.0 (AID 997);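 further: 0% = full activity with enzyme and -100% = basal without enzyme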
Summary of the method: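 Endpoint fluorogenic assay at pH 5.0: compounds (0.7 nM to 77 uM) titrated against 4 nM rice enzyme and 400 uM 4-MU-alpha-glucoside for 20 min at room temperature; NaOH/glycine stop, read ex 365/em 440 nm, Hill-fitted AC50.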

[15] = molecular target: DNA repair nuclease/redox regulator APEX1 (Homo sapiens) (UniProt P27695); experiment: qHTS Validation Assay for Inhibitors of the Human Apurinic/apyrimidinic Endonuclease 1 (APE1) (AID 1705)
Summary of the method: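 qHTS, 1536-well. APE1 + cpd 15 min RT → 50 nM TAMRA/BHQ-2 THF-abasic dsDNA substrate → kinetic fluorescence, 3 reads/60 s; delta(read3−read1) = reaction progress. No-enzyme buffer = negative control.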

[16] = Counterscreen for APE1 Inhibitors: Fluorescent Dye Displacement Validation Assay (AID 1707);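 further: plate controls were ThO with dsDNA and no compound for no effect and ThO without dsDNA for full effect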
Summary of the method: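 Signal: ThO fluorescence (ex 480 nm/em 540 nm) on binding 50 nM dsDNA; displacement by test compound reduces it. Conditions: 250 nM dye, 50 mM Tris-HCl pH7.5, 2 mM MgCl2, 50mM NaCl, 0.01% Tween-20.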

[17] = molecular target: Endonuclease 4 (Escherichia coli (strain K12)) (UniProt P0A6C1); experiment: Counterscreen for APE1 Inhibitors: qHTS Validation Assay for Inhibitors of Endonuclease IV (AID 1708); further: on the % scale 0 is the no-effect control and ±100 the full control effect
Summary of the method: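 Read-out: fluorescence rise (ex 525/em 598 nm) from incision of a TAMRA/BHQ-2 double-stranded THF abasic-site substrate (50 nM), measured kinetically; third-minus-first read difference gave reaction progress. Enzyme 2 nM.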

[18] = qHTS for differential inhibitors of proliferation of Plasmodium falciparum line D10 (AID 1877);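 further: parasites grown with compound for 72 h before DNA staining; plate controls were vehicle wells for no effect and reference inhibitor wells for full effect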
[19] = qHTS for differential inhibitors of proliferation of Plasmodium falciparum line Dd2 (AID 1882); details: Potency: Plasmodium falciparum Dd2 proliferation inhibition;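 further: compound exposure of 72 h on infected erythrocytes; plate controls were DMSO vehicle for no effect and 0.29 µM artemisinin for full effect; nearly all actives have a fitted effect of over 65% in size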
Summary of the method: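 RBC culture, 0.3% parasitemia / 2.5% Hct final; cpd added by pin tool in DMSO; 72 h, 37 C, 5% CO2; lysis buffer + SYBR Green I, o/n RT dark; FI 485/535; norm. to artemisinin 0.29 uM and DMSO.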

[20] = molecular target: Ferritin light chain (Equus caballus) (UniProt P02791); experiment: qHTS Validation Assay for Identification of Novel General Anesthetics (AID 2323); further: on the % scale 0 is the no-effect control and ±100 the full control effect
Summary of the method: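 Fluorescence at 535 nm (excitation 380 nm) reported loss of 1-AMA binding to horse-spleen apoferritin (10 uM) in PBS with 50% saturated 1-aminoanthracene, after 10 min room-temperature incubation with compound; values from Hill fits of normalized response.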

[21] = molecular target: ATP-dependent DNA helicase Q1 (Homo sapiens) (UniProt P46063); experiment: qHTS Validation Assay for Inhibitors of RecQ-Like Dna Helicase 1 (RECQ1) (AID 2353);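 further: plate controls were DMSO vehicle for no effect and enzyme-free control for full effect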
Summary of the method: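 RECQ1T1 50 nM; forked duplex (20 bp + 30-nt ss tails) 200 nM, ATP 2 mM final; pH 8.0, 2 mM MgCl2, 2.5 ug/ml poly(dI-dC); 15 min compound preincubation; discontinuous kinetic read over 2 h at RT.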

[22] = Validation screen for small molecules that induce DNA re-replication in MCF 10A normal breast cells (AID 463097); further: 0% is about no effect; nearly all actives have a fitted effect of over 60% in size
Summary of the method: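 Image-based qHTS: normal breast cells are incubated with compound for 48 hr, stained with Hoechst, and scanned for total nuclear fluorescence. Compounds raising the fraction of nuclei with elevated DNA content count as re-replication inducers.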

[23] = Quantitative high throughput screen for delayed death inhibitors of the malarial parasite plastid, 48 hour incubation (AID 488752); further: on the % scale 0 is the no-effect control and ±100 the full control effect; nearly all actives have a fitted effect of over 65% in size
Summary of the method: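 Cultures: infected erythrocytes at final 2% hematocrit and 0.1% parasitemia in Albumax-supplemented RPMI. Parasites express integrated firefly luciferase. Incubation with compound lasts 48 h before luminescent detection of remaining reporter activity.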

[24] = molecular target: Transient receptor potential cation channel subfamily V member 1 (Homo sapiens) (UniProt Q8NER1); experiment: HTS Assay for Compounds that Act as Enhancers of the Vanilloid Receptor 1 (AID 488979); further: 0% is about no effect
Summary of the method: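 TRPV1 cells loaded with Fluo-8 calcium dye; compound added and Ca2+ signal (ex 480/em 520 nm) followed 3 min, then capsaicin at EC20 added and read 2 more min to detect enhancement.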

[25] = molecular target: Thyrotropin receptor (Homo sapiens) (UniProt P16473); experiment: qHTS Assay for Antagonists of the Thyroid Stimulating Hormone Receptor (AID 488980); further: 0% is about no effect
Summary of the method: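 Readout is cAMP by HTRF competition between cellular cAMP and cAMP-d2 for a cryptate-labelled antibody. Antagonism was assessed in TSHR-transfected HEK293 cells stimulated with 4 nM TSH (EC80, final) in the presence of RO 20-1724.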

[26] = molecular target: Thyrotropin-releasing hormone receptor (Homo sapiens) (UniProt P34981); experiment: qHTS for Small Molecule Agonists and Allosteric Enhancers of Human TRH Receptor: Validation Screen for Agonists (AID 493127;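 active means calcium activation more than 3 SD above the typical response in the agonist read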;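 further: intracellular calcium rise by fluo-8 fluorescence before TRH EC20 addition; 0% is about no effect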); details: TRH receptor agonist cell assay; at 2 µM; hits give high values
Summary of the method: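 Kinetic fluorescence assay of agonist-induced calcium release: overnight-plated TRHR cells, room-temperature fluo-8 loading, baseline then compound addition with per-second reads.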

[27] = molecular target: Galactokinase (Homo sapiens) (UniProt P51570); experiment: qHTS Validation Assay for Inhibitors of Human Galactokinase (GALK) (AID 493189); further: 0% is about no effect
Chain of Galactokinase (Homo sapiens) (P51570 whole entry, looked up): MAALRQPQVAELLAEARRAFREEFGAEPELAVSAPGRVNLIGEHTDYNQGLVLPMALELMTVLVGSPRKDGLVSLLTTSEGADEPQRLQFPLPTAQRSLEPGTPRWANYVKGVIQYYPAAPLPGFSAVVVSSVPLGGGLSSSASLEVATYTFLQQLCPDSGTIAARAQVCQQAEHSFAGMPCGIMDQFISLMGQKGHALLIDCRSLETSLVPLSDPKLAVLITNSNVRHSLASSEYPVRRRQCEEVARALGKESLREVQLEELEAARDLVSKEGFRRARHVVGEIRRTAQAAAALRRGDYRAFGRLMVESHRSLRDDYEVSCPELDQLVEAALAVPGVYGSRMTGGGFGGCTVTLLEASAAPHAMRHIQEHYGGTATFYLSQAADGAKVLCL
Summary of the method: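 5 nM GALK / 100 uM galactose / 35 uM ATP, 20 mM HEPES pH8.0, 5 mM MgCl2, 60 mM NaCl, 1 mM DTT, 0.01% BSA (final). RT 1 h; Kinase-Glo Plus luminescence.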

[28] = Validation screen for small molecules that induce DNA re-replication in SW480 colon adenocarcinoma cells (AID 504364); further: 0% is about no effect
Summary of the method: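 Hoechst-stained SW480 nuclei, imaged at 405 nm excitation after 48 hr compound exposure, were counted for elevated DNA content as the re-replication signal.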

[29] = molecular target: Voltage-gated inwardly rectifying potassium channel KCNH2 (Homo sapiens) (UniProt Q12809); experiment: qHTS Assay for Small Molecule Inhibitors of the Human hERG Channel Activity (AID 588834);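 further: top concentration of the series differs between compounds; on the % scale 0 is the no-effect control and ±100 the full control effect; lower thallium flux fluorescence means stronger hERG block; nearly all actives have a fitted effect of over 50% in size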
Chain of Voltage-gated inwardly rectifying potassium channel KCNH2 (Homo sapiens) (Q12809 whole entry, looked up): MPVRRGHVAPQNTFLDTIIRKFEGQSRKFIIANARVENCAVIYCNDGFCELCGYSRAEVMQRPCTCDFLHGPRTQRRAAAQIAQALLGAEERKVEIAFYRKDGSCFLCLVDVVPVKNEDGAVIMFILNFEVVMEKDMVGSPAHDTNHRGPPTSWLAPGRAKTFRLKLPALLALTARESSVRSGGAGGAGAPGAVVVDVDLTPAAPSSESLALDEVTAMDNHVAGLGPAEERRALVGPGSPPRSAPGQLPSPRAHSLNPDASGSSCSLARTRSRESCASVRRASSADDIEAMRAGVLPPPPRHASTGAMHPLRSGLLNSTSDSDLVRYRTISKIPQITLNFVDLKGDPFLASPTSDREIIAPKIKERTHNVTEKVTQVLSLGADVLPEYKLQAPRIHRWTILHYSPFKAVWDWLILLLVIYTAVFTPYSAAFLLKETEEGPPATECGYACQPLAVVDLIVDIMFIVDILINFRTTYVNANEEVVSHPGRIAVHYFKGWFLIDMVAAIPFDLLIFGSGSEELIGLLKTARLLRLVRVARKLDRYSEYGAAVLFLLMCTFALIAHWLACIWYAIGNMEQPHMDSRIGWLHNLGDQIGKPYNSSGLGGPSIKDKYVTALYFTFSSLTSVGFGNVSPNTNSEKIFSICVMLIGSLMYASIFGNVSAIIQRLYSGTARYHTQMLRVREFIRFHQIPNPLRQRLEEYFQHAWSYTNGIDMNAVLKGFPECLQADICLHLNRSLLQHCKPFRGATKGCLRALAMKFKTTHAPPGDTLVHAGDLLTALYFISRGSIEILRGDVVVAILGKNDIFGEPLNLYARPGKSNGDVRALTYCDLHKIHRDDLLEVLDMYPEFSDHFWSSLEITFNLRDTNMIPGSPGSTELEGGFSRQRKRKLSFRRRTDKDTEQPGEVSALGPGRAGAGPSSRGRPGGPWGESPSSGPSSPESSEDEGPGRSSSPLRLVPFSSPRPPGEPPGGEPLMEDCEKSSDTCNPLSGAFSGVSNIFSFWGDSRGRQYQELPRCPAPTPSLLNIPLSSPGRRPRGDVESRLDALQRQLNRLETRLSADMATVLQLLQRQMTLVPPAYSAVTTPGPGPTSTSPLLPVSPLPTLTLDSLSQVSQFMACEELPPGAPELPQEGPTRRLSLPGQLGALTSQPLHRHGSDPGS
Summary of the method: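 Step 1: BacMam hERG transduction of U2OS, 4 hrs RT. Step 2: overnight 37 °C, plate 2000 cells/well, 4 hr. Step 3: FluxOR load, compound 10 min, stimulate, read fluorescence.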

COc1ccc2c(c1)c(CC(=O)O)c(C)n2Cc1ccc(F)cc1
inactive: activity change, negative = inhibition [1] 1.56% [at 38 µM] | activity change, negative = inhibition [2] 6.06% [at 38 µM] | activity, negative = inhibition [3] 11.9% [at 38 µM] | Potency [4] > 46 µM | outcome [5] | Potency [6] | outcome [7] | outcome [8] | Potency [9] | Potency [10] | Potency [11] | outcome [12] | outcome [13] | outcome [14] | Potency [15] | Potency [16] | outcome [17] | Potency [18] | Potency [19] | outcome [20] | Potency [21] | outcome [22] | Potency [23] | outcome [24] | outcome [25] | activation [26] 1.38% | outcome [27] | outcome [28] | Potency [29]
